# PubChem BioAssay AID492960 (National Center for Advancing Translational Sciences (NCATS), 2010)
# Inconclusive results are not listed. A number with no mark means an inactive call. Calls of active or inactive are those of the source. Calls come from the whole dose curve; as a rule, active = well fitted curve in the direction sought with a large enough effect; inconclusive = small, poorly fitted or top-dose-only effect, or effect the other way, or another doubt; inactive = no such curve, though single readings can be large or run the other way.
# Test: Secondary Assay for lipid storage modulators: HepG2 cell LDSA assay for probe SAR
# Details: HepG2 lipid droplet BODIPY, laser-scanning cytometry, 18-24 h; series mostly up to 46.1 µM; activity, negative = less lipid: at the top concentration
# Excerpt: NIH Molecular Libraries Probe Production Centers Network [MLPCN] NIH Chemical Genomics Center [NCGC] MLPCN Grant: 1 R03 MH085686-01 Assay Submitter (PI): Beller, Mathias; Max-Planck-Institut fur Biophysikalische Chemie NCGC Assay Overview: Storing lipids as a reservoir for energy or the anabolism of elementary metabolites is a common feature of probably all cells and is conserved from bacteria to humans. The universal cellular lipid storage organelle is the so-called lipid storage droplet (LD). Although ubiquitous, LDs share a simple structure composed of a hydrophobic core that harbors the storage lipids, which is shielded by a droplet-specific phospholipid monolayer to which proteins are attached. The current model of LD biogenesis involves an incorporation of the lipid core into the membrane leaflets of the endoplasmic reticulum (ER) followed by a subsequent budding-like maturation of a LD, which ultimately pinches off. Once released, LD volume can increase by localized lipogenesis or fusion of existing droplet. Storage lipids are re-mobilized enzymatically by lipase activity. Lipase regulation in the adipocyte is heavily studied and involves multiple components including catecholamine signaling, the LD-associated proteins Perilipin and comparative gene identification (CGI-58) and at least two lipases named hormone sensitive lipase (HSL) and adipocyte triglyceride lipase (ATGL). LD regulation outside of the adipocyte is poorly understood and only few components are known. However, there is an urgent need to learn more about ectopic fat depots as mislocalized storage of lipids, for example in the liver or muscle, is an eminent health problem associated with insulin resistance or the metabolic syndrome.
# NCGC Assay Protocol Summary: The assay was performed with HepG2 cells, using an oleic acid feeding protocol similar to the S3 assay. We dispensed 4 uL of cells to give 700 cells/well into Greiner bio-one 1,536-well plates (black walled, clear bottom). Triacsin C (Sigma-Aldrich T-4540), an inhibitor of long-chain fatty acyl CoA synthetase that blocks synthesis of triglycerides, was used as a positive control for lipid under-storage using a final concentration of 20 uM. The orexin antagonist, SB408124 - previously identified to stimulate lipid over-storage, was used as a positive control for lipid over-storage using a final concentration of 20 uM. A total of 23 nL of compound solution of different concentrations were transferred to the assay plates using a Kalypsys pin tool equipped with a 1,536-pin array containing 10-nL slotted pins (FP1S10, 0.457-mm diameter, 50.8 mm long; V&P Scientific). One microliter of oleic acid was added (400 uM final concentration), and the plate was lidded with stainless steel rubber gasket lined lids containing pinholes. After 18-24 h incubation at […] and 95% humidity, 4 uL of the dyes BODIPY 493/503 (Molecular Probes) and the Cell Tracker Red CMTPX dye (Molecular Probes) were added to the wells to stain lipid droplets and enumerate cell number, respectively. Fluorescence was detected by excitation of the fluorophores with a 488-nm laser on an Acumen Explorer (TTP Lab Tech). The total intensity in channel 2 (500-530 nm) reflected lipid droplet accumulation. Cells were detected using channel 3 (575-640 nm) with 5-um width and 100-um depth filters. The ratio of the number of objects in PMT channel 2 over the number of objects in PMT channel 3 was also calculated. […]
SMILES,"activity, negative = less lipid [%]",Potency
CCOC(=O)C1CCN(C(=O)C2(NC(=O)Nc3ccccc3Cl)CCCC2)CC1,32.5,
CCOc1ccc(CCNC(=O)c2ccc(C(=O)c3ccccc3)cc2)cc1OCC,15.6,
CCOc1ccc(CCNC(=O)c2ccc(Oc3ccccc3)cc2)cc1OCC,33.8,
CCOc1ccc(CCNC(=O)c2ccccc2)cc1OCC,-5.19,
CCC/C=C/C/C=C/C=C/C=N/NN=O,,396 nM (active)
